Records with an inconclusive call do not appear. Calls of active or inactive are those of the source. The call rests on the fitted dose curve; in most records, active means well fitted inhibition curve with a large enough effect; inconclusive means small, poorly fitted or top-dose-only effect; inactive means flat fitted curve, though single readings scatter.
Potency means the concentration at half of the fitted maximal effect.

For one test, the system named is TAB165. The test can be described thus: qHTS profiling for inhibitors of Plasmodium falciparum proliferation (AID 504749). Further: nearly all actives have a fitted effect of over 60% in size. The following applies: P. falciparum in erythrocytes, SYBR Green DNA, 72 h; series mostly up to 28.7 µM. In outline: (§1)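 P. falciparum-infected erythrocytes (0.3% parasitemia, 2.5% hematocrit final) were exposed to compounds for 72 h at 37 C in 5% CO2, then lysed with SYBR Green buffer overnight at room temperature; parasite DNA fluorescence was normalized to artemisinin and DMSO controls.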
On the technique in general: qHTS replaces the single test concentration by a dilution series.
For the compound `CC(=O)Oc1ccc(C2(c3ccc(OC(C)=O)cc3)C(=O)Nc3ccccc32)cc1`, the Potency result was “inactive”.

In the case of `O=C1NC(=O)[C@@]2(CCOc3ccc(F)cc32)N1`, the Potency entry is “inactive”.

Take `COCCOC(=O)C1=C(C)NC(C)=C(C(=O)OC/C=C/c2ccccc2)C1c1cccc([N+](=O)[O-])c1` (configuration not stated): the Potency is 12.6 µM (active).

Consider `CC(=O)c1ccc2c(c1)N(CCCN(C)C)c1ccccc1S2`, for which the Potency result is “inactive”.

With `CCCCN(CCCC)CC(O)c1cc(Cl)cc2c1-c1ccc(Cl)cc1/C2=C/c1ccc(Cl)cc1` (configuration not stated), the Potency was 0.0079 µM (active).

For `CC(CN1c2ccccc2Sc2ccccc21)N(C)C` (configuration not stated), the Potency result was “inactive”.

Turning to `NC(=O)NNc1ccccc1`, the Potency result is “inactive”.

`C=Cc1c(C)c2cc3[nH]c(cc4nc(cc5nc(cc1[nH]2)C(C)=C5CCC(=O)O)C(CCC(=O)O)=C4C)c(C)c3C=C`: the Potency entry is “inactive”.

`CCN(CC)CCNC(=O)c1c(C)[nH]c(/C=C2\C(=O)Nc3ccc(F)cc32)c1C`: the Potency is 7.08 µM (active).

For the compound `CCN(CC)CCSC(=O)C(c1ccccc1)c1ccccc1`, the Potency entry is “inactive”.

Regarding `CN1CCN(C2Cc3ccccc3Sc3ccc(Cl)cc32)CC1` (configuration not stated), the Potency is 12.6 µM (active).

Turning to `CN(C)CCCN1c2ccccc2Sc2ccc(Cl)cc21`, the Potency is 8.91 µM (active).

Regarding `Cc1c(O)cccc1C(=O)N[C@@H](CSc1ccccc1)[C@H](O)CN1C[C@H]2CCCC[C@H]2C[C@H]1C(=O)NC(C)(C)C`, the Potency was 10 µM (active).

In the case of `C[C@](N)(Cc1ccc(O)cc1)C(=O)O`, the Potency result was “inactive”.

For the compound `CSc1ccc2c(c1)C(N1CCN(C)CC1)Cc1ccccc1S2` (configuration not stated), the Potency is 12.6 µM (active).

In the case of `CC1=C(CC(=O)O)c2cc(F)ccc2/C1=C\c1ccc(S(C)=O)cc1` (configuration not stated), the Potency entry is “inactive”.

In the case of `CC1=C(/C=C/C(C)=C/C=C/C(C)=C/C(=O)O)C(C)(C)CCC1`, the Potency result was “inactive”.

Take `COC(=O)C1=C(C)NC(C)=C(C(=O)OC)C1c1ccccc1[N+](=O)[O-]`: the Potency entry was “inactive”.

Take `CSc1ccc2c(c1)N(CCC1CCCCN1C)c1ccccc1S2` (configuration not stated): the Potency is 12.6 µM (active).

With `CNCCC(Oc1ccc(C(F)(F)F)cc1)c1ccccc1` (configuration not stated), the Potency was 11.2 µM (active).

The subject of the next test is W2. Described as above. The conditions noted are these: P. falciparum in erythrocytes, SYBR Green DNA, 72 h; series mostly up to 28.7 µM. In outline: as §1
As to `CC(=O)Oc1ccc(C2(c3ccc(OC(C)=O)cc3)C(=O)Nc3ccccc32)cc1`, the Potency entry was “inactive”.

As for `CNCCCC1c2ccccc2C=Cc2ccccc21`, the Potency is 0.51 µM (active).

As to `O=C1NC(=O)[C@@]2(CCOc3ccc(F)cc32)N1`, the Potency entry was “inactive”.

Regarding `COCCOC(=O)C1=C(C)NC(C)=C(C(=O)OC/C=C/c2ccccc2)C1c1cccc([N+](=O)[O-])c1` (configuration not stated), the Potency is 9.53 µM (active).

For `CC(=O)c1ccc2c(c1)N(CCCN(C)C)c1ccccc1S2`, the Potency is 1.02 µM (active).

As to `NC(=O)NNc1ccccc1`, the Potency result is “inactive”.

For `C=Cc1c(C)c2cc3[nH]c(cc4nc(cc5nc(cc1[nH]2)C(C)=C5CCC(=O)O)C(CCC(=O)O)=C4C)c(C)c3C=C`, the Potency result was “inactive”.

With `CCN(CC)CCNC(=O)c1c(C)[nH]c(/C=C2\C(=O)Nc3ccc(F)cc32)c1C`, the Potency was 4.26 µM (active).

Consider `CN1CCN(C2Cc3ccccc3Sc3ccc(Cl)cc32)CC1` (configuration not stated), for which the Potency was 3.79 µM (active).

For the compound `CN(C)CCCN1c2ccccc2Sc2ccc(Cl)cc21`, the Potency was 1.07 µM (active).

As to `Cc1c(O)cccc1C(=O)N[C@@H](CSc1ccccc1)[C@H](O)CN1C[C@H]2CCCC[C@H]2C[C@H]1C(=O)NC(C)(C)C`, the Potency is 8.49 µM (active).

Consider `C[C@](N)(Cc1ccc(O)cc1)C(=O)O`, for which the Potency entry was “inactive”.

As to `CSc1ccc2c(c1)C(N1CCN(C)CC1)Cc1ccccc1S2` (configuration not stated), the Potency is 5.36 µM (active).

For the compound `CN1CCCCC1CCN1c2ccccc2Sc2ccc(S(C)=O)cc21` (configuration not stated), the Potency was 1.9 µM (active).

For the compound `CC1=C(/C=C/C(C)=C/C=C/C(C)=C/C(=O)O)C(C)(C)CCC1`, the Potency result was “inactive”.

Take `COC(=O)C1=C(C)NC(C)=C(C(=O)OC)C1c1ccccc1[N+](=O)[O-]`: the Potency result was “inactive”.

With `NC(=O)N/N=C/c1ccc([N+](=O)[O-])o1`, the Potency is 9.53 µM (active).

`CSc1ccc2c(c1)N(CCC1CCCCN1C)c1ccccc1S2` (configuration not stated): the Potency was 6.75 µM (active).

Consider `CNCCC(Oc1ccc(C(F)(F)F)cc1)c1ccccc1` (configuration not stated), for which the Potency is 3.79 µM (active).

As to `C[C@]12C[C@H](O)[C@H]3[C@@H](CCC4=CC(=O)CC[C@@]43C)[C@@H]1CC[C@@H]2C(=O)CO`, the Potency result was “inactive”.

Regarding `[Cl][In]([Cl])[Cl]`, the Potency is 7.57 µM (active).

Regarding `OCCN1CCN(CCCN2c3ccccc3Sc3ccc(Cl)cc32)CC1`, the Potency is 3.22 µM (active).

These data come from PubChem BioAssay (NCATS).
